Inconclusive results are not listed. Active and inactive are the calls of the source. Calls follow the shape of the dose curve; as a rule, active = well fitted inhibition curve with a large enough effect; inconclusive = small, poorly fitted or top-dose-only effect; inactive = no such curve, though single readings can be large or run the other way.
Potency is read from the fitted curve at half-maximal effect.

The nature of this test: InCell qHTS Assay for Inhibitors of the mTORC1 Signaling Pathway in MEF (Tsc2-/-, p53-/-) Cells: Hit Validation.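 Also: phospho-S6 Ser235/236 signal normalized to propidium iodide cell count per well; nearly all actives have a fitted effect of over 75% in size.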 The following applies: phospho-rpS6 immunofluorescence, 24 h; activity change, negative = inhibition: at 38.3 µM (top of the series). Background: In qHTS, concentration-response curves come from the screen itself.
In the case of `Cc1cccc(C2C=C(c3ccc(C)c(C)c3)Nc3nnnn32)c1` (stereo unspecified), the activity change, negative = inhibition is -17.1%.
The same measure, in the same setting: with `COc1ccc(CCN2C(=O)c3[nH]nc(-c4ccccc4O)c3C2c2cccc(OC)c2)cc1` (stereo unspecified) the figure was -28.2%.
For the compound `CCS(=O)(=O)c1ncc(Cl)c(C(=O)N(Cc2ccccc2)c2ccc(OC)cc2)n1`, the Potency was 2.93 µM (active).
Regarding `CN(C)c1ccc(-c2nc3ccccn3c2Nc2ccc3c(c2)OCCO3)cc1`, the activity change, negative = inhibition is -100%.
With `COc1cc(OC)c(NC(=O)Nc2ccc3c(c2)N(C)C(=O)c2ccccc2S3)cc1Cl`, the Potency was 13.1 µM (active).
Consider `Cc1oc(-c2ccccc2F)nc1Cn1c(SCc2cccc(Cl)c2)nc2ccncc21`, for which the activity change, negative = inhibition was -100%.
On to `Cc1ccc2sc(N(CCCN(C)C)C(=O)c3ccco3)nc2c1C`, for which the activity change, negative = inhibition was -25.4%.
As to `CC(C)CCNc1nc(Nc2ccccc2)c2cnn(C)c2n1`, the activity change, negative = inhibition was -100%.
Take `CCOc1ccc(S(=O)(=O)N(C(=O)c2ccncc2)c2ccc3oc(C)c(C(=O)OC)c3c2)cc1`: the activity change, negative = inhibition was -100%.
The same measure, in the same setting: with `COc1ccc(CCCc2nnc(SCC(=O)Nc3ccc(OC)cc3)o2)cc1` the figure was -100%.
On the same count and under the same terms, with `CCOc1cc(CNc2ccc(O)cc2)cc(Cl)c1OCc1ccccc1` the figure was -100%; with `O=C(NCC(c1cccs1)S(=O)(=O)c1cccs1)c1ccccc1` (stereo unspecified), -100%; with `COc1cccc(C(=O)Nc2ccc(-c3cc(C(F)(F)F)nn3-c3ccccc3)cc2)c1`, -100%.
As for `CCOc1ccc(N(C(C)C(=O)Nc2cc(Cl)ccc2OC)S(C)(=O)=O)cc1` (stereo unspecified), the activity change, negative = inhibition was -100%.
The same measure, in the same setting: with `COC(=O)c1c(C)oc2ccc(N(C(=O)c3ccncc3)S(=O)(=O)c3ccc(OC)cc3)cc12` the figure was -25.4%; with `COc1cc2c(cc1OC)n(CC(=O)c1ccc(F)cc1)c(=O)n1nc(CCn3nc(C)cc3C)nc21`, -100%.

The values above are taken from PubChem BioAssay AID651791 (National Center for Advancing Translational Sciences (NCATS), 2012).
